According to PubChem BioAssay (NCATS):
Inconclusive results are not listed. The source made the active and inactive calls. Calls come from the whole dose curve; as a rule, active = well fitted activation curve with a large enough effect; inconclusive = small, poorly fitted or top-dose-only effect; inactive = no such curve, though single readings can be large or run the other way.

target: Rap guanine nucleotide exchange factor 4 (Homo sapiens) (UniProt Q8WZA2); assay: Confirmatory qHTS for agonist of cAMP-regulated guanine nucleotide exchange factor 4 (EPAC2) (AID 1645884); conditions: EPAC2 GEF activity, Rap1B-BODIPY-GDP fluorescence; series mostly up to 154 µM;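 note: nucleotide exchange releases bodipy-GDP from Rap1 and this lowers its fluorescence; nearly all actives have a fitted effect of over 65% in size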
% is set by controls: 0 for no effect and ±100 for the full control effect.

Sequence of Rap guanine nucleotide exchange factor 4 (Homo sapiens) (Q8WZA2 whole entry, looked up): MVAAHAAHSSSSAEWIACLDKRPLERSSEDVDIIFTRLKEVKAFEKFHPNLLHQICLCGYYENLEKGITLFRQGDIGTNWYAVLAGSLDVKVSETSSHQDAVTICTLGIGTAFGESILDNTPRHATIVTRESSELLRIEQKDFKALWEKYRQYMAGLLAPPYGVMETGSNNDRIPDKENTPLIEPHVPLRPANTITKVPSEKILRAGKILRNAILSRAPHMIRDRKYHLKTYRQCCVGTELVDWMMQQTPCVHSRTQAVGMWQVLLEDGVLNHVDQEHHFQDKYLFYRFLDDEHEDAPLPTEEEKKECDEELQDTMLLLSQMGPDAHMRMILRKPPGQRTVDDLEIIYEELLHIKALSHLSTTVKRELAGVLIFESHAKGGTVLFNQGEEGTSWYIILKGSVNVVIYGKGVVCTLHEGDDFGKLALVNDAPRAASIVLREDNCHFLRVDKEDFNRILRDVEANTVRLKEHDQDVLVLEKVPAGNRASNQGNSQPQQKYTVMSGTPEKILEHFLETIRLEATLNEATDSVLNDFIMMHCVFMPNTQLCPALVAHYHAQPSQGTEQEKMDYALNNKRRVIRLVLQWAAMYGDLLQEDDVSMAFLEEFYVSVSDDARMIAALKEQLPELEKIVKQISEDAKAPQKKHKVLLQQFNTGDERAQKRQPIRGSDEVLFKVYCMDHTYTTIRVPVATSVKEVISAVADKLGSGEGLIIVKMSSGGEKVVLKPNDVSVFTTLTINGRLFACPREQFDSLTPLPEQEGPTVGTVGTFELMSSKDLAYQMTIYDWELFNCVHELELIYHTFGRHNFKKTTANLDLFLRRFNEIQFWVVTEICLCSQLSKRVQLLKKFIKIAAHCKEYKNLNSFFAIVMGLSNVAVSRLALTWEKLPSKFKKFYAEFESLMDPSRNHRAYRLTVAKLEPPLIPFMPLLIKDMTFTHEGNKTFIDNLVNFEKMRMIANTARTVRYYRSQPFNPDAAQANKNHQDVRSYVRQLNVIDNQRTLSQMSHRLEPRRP

Potency, inactive:
COc1ccc(OC)c(NC(=O)c2nc(S(=O)(=O)Cc3ccccc3)ncc2Cl)c1
O=C(NC1(O)C(=O)c2ccccc2C1=O)c1ccccc1
CCOC(=O)C1=CCN(S(=O)(=O)c2ccccc2C)C1c1ccc(Cl)c(Cl)c1 (stereo not given)
CCCCC[C@@H](C)N1C[C@H](COCc2ccccc2)Oc2cc(N3CC[C@@H](O)C3)ccc2S1(=O)=O
CN(C)c1ncc2ncc(=O)n(Cc3cccs3)c2n1
Cc1ccc(CN(Cc2ccco2)C(=O)c2ccccc2Br)o1
COC(=O)c1ccc2nc(-c3ccc(OC)c(OC)c3)c(Cc3ccccc3)n2c1
COc1ccc(C2CC(=O)c3c(O)cc(O)cc3O2)c(CC=C(C)C)c1OC (stereo not given)
O=C(c1cc(C(F)(F)F)cc(C(F)(F)F)c1)N1CCC2(CCCN(c3ncccn3)C2)CC1
Nc1nc(N)c(-c2cccc(C(F)(F)F)c2)c(Cc2cccc(C(F)(F)F)c2)n1
Cc1cccc(NC(=O)CNC(=O)CCc2nc3sc4c(c3c(=O)[nH]2)CCCC4)c1C
Cc1ccc(S(=O)(=O)Oc2cccc(/C=N/Nc3ccc(C(=O)O)cc3)c2)cc1
COC(=O)[C@@]1(C)CCC[C@@]2(C)c3ccc(O)c(C(C)C)c3CCC21 (stereo not given in full)
COc1ccc(-c2nc3ccccc3nc2-c2ccccc2)cc1
CCCCC[C@H](C)N1C[C@@H](COCc2ccccc2)Oc2cc(N3CC[C@H](O)C3)ccc2S1(=O)=O
COCOCCn1cc(CN2CCS(=O)(=O)N(Cc3ccc(-c4ccc(F)cc4)cc3)C(CC(C)C)C2=O)nn1 (stereo not given)
CCO[C@H]1OC(C(=O)NCc2ccccc2)=C[C@@H](c2ccc(C(F)(F)F)cc2)[C@@H]1CCCO
Cc1ccc(SCc2cc(=O)c3c(=O)n(-c4ccccc4)[nH]c3[nH]2)cc1
Cc1cccc(N2CC(C(=O)Nc3nnc(SCC(=O)NCC4CCCO4)s3)CC2=O)c1 (stereo not given)
Cc1cc(NC2=CC(=O)C(=O)c3ccccc32)no1
CC(C)=CCc1c2c(c3occ(-c4ccc(O)cc4)c(=O)c3c1O)C=CC(C)(C)O2
COCC(=O)Oc1c(Sc2ccccc2[N+](=O)[O-])c(C)nn1C(C)(C)C
O=c1c(O)c(-c2ccccc2)oc2ccc3occc3c12
CC(C)NC(=O)c1sc2nc(-c3cccs3)cc(-c3cccs3)c2c1N
O=C(CSc1nccn1Cc1ccc(Cl)cc1)Nc1ccc2c(c1)OCO2
Cc1occc1C(=O)N/N=C/C1=C(N2CCOCC2)C(=C/c2ccc(Cl)cc2Cl)/CC1

activation, inactive:
CCOc1ccccc1CNC(=O)Cn1nc(C)c2c(C)n(-c3ccc(C)cc3)nc2c1=O -0.659% [at 17.1 µM, percent relative to cAMP agonist control]
CC(=O)NC(c1ccccc1)c1c(O)ccc2ccccc12 (stereo not given) 2.11% [at 17.1 µM, percent relative to cAMP agonist control]
CC(C)(C)c1ccc(S(=O)(=O)NC(=O)C2(C)CCN2C(=O)Cc2ccc(-c3ccccc3)cc2)cc1 (stereo not given) -4.75% [at 17.1 µM, percent relative to cAMP agonist control]
Cc1cc(NS(=O)(=O)c2ccc(NC(=S)NC(=O)/C=C/c3ccccc3)cc2)no1 1.85% [at 17.1 µM, percent relative to cAMP agonist control]
CCC(C)n1c(SCC(=O)Nc2ccc3[nH]c(=O)[nH]c3c2)nc2ccccc2c1=O (stereo not given) 1.51% [at 17.1 µM, percent relative to cAMP agonist control]
O=C(Nc1ccccc1N1CCCCC1)c1cnccn1 0% [at 17.1 µM, percent relative to cAMP agonist control]
O=C(O)c1ccc(N=N/C(=N\Nc2ccc(C(=O)O)cc2)c2ccccc2)cc1 -13% [at 17.1 µM, percent relative to cAMP agonist control]
O=C(O)c1cc(NN=Nc2cccc([N+](=O)[O-])c2)cc([N+](=O)[O-])c1 1.11% [at 17.1 µM, percent relative to cAMP agonist control]
COc1cccc(C(=O)/C=C/c2ccc(OCC#N)c(OC)c2)c1 0% [at 17.1 µM, percent relative to cAMP agonist control]
